Assay [1] is described as follows: S16 Schwann cell PMP22 intronic element beta-lactamase assay (AID 624044; calls by dose curve;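 note: 0% = DMSO and -100% = potassium clavulanate positive control; nearly all actives have a fitted effect of over 15% in size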). In short, it runs like this: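 Beta-lactamase reporter under a PMP22 intronic regulatory element in stable S16 rat Schwann cells; 24 h compound exposure. 460 nm blue signal normalized between DMSO (0%) and potassium clavulanate, with 535 nm FRET tracking viability; curves classed by r2 and response.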

Assay [2] addresses Luciferin 4-monooxygenase (Photinus pyralis) (UniProt P08659). Put plainly: Biochemical firefly luciferase enzyme assay for NPC (AID 624030).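 Note: purified P. pyralis luciferase at 10 nM with luciferin and ATP substrate; 0% = DMSO and -100% = full luciferase inhibition by PTC124 control; nearly all actives have a fitted effect of over 70% in size.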 The procedure, abridged:
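Direct inhibition of firefly luciferase enzyme (10 nM final, 50 mM Tris Acetate) assessed by luminescence within 5 minutes. Percent activity scaled between DMSO and PTC124 positive control, with concentration-effect curves classified by fit quality and response.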

Another assay concerns 7G8. As to the kind of experiment: qHTS profiling for inhibitors of Plasmodium falciparum proliferation (AID 504749). Note: potency is the fitted concentration of half-maximal effect; nearly all actives have a fitted effect of over 60% in size. The conditions noted are these: P. falciparum in erythrocytes, SYBR Green DNA, 72 h; series mostly up to 28.7 µM. In short, it runs like this: (§1)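 SYBR Green fluorescence of parasite DNA, read after lysis and overnight dark incubation, measured growth over 72 h in erythrocyte culture at 0.3% parasitemia and 2.5% hematocrit. Data normalised to DMSO and 0.29 uM artemisinin, with plate-drift correction.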
A general note: In qHTS, concentration-response curves come from the screen itself.

The test system of another assay is AS120. The description is as above. The conditions noted are these: P. falciparum in erythrocytes, SYBR Green DNA, 72 h; series mostly up to 28.7 µM. In short, it runs like this: as §1
Another assay relates to ATS189. Described as above. The conditions noted are these: P. falciparum in erythrocytes, SYBR Green DNA, 72 h; series mostly up to 28.7 µM. In short, it runs like this: as §1
In another assay the test system is CP185. The description is as above. As to conditions: P. falciparum in erythrocytes, SYBR Green DNA, 72 h; series mostly up to 28.7 µM. The procedure, abridged: as §1
The subject of the next assay is CP192. Described as above. As to conditions: P. falciparum in erythrocytes, SYBR Green DNA, 72 h; series mostly up to 28.7 µM. The procedure, abridged:
as §1

A further assay concerns CP194. The description is as above. As to conditions: P. falciparum in erythrocytes, SYBR Green DNA, 72 h; series mostly up to 28.7 µM. In short, it runs like this:
as §1

In a further assay the test system is CP201. Described as above. The conditions noted are these: P. falciparum in erythrocytes, SYBR Green DNA, 72 h; series mostly up to 28.7 µM. The procedure, abridged:
as §1

Another assay has as its system CP203. Described as above. The conditions noted are these: P. falciparum in erythrocytes, SYBR Green DNA, 72 h; series mostly up to 28.7 µM. In short, it runs like this: as §1
In another assay the test system is CP247. Described as above. As to conditions: P. falciparum in erythrocytes, SYBR Green DNA, 72 h; series mostly up to 28.7 µM. In short, it runs like this: as §1
A further assay concerns CP286. The assay is described as above. The conditions noted are these: P. falciparum in erythrocytes, SYBR Green DNA, 72 h; series mostly up to 28.7 µM. In short, it runs like this: as §1
The subject of a further assay is CP291. The description is as above. The conditions noted are these: P. falciparum in erythrocytes, SYBR Green DNA, 72 h; series mostly up to 28.7 µM. In short, it runs like this:
as §1

For a further assay, the system named is DFO2036. Described as above. As to conditions: P. falciparum in erythrocytes, SYBR Green DNA, 72 h; series mostly up to 28.7 µM. The procedure, abridged:
as §1

Another assay relates to P94_40. The description is as above. As to conditions: P. falciparum in erythrocytes, SYBR Green DNA, 72 h; series mostly up to 28.7 µM. In short, it runs like this: as §1
In another assay the test system is TAB109. Described as above. The conditions noted are these: P. falciparum in erythrocytes, SYBR Green DNA, 72 h; series mostly up to 28.7 µM. In short, it runs like this: as §1
A further assay concerns TAB113. The description is as above. As to conditions: P. falciparum in erythrocytes, SYBR Green DNA, 72 h; series mostly up to 28.7 µM. The procedure, abridged:
as §1

Assay [3] is described as follows: qHTS Assay for Identification of Small Molecule Antagonists for Thrombopoietin (TPO) Signaling Pathway (AID 918). Note: potency is the fitted concentration of half-maximal effect; nearly all actives have a fitted effect of over 60% in size. As to conditions: TPO-dependent cell signaling reporter, antagonist mode. In short, it runs like this:
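Inhibitors of TPO signaling are sought by stimulating IL-3-starved murine Ba/F3 cells (human TPO receptor, Glycoprotein IIb-driven luciferase) with TPO at its EC50 of 26 pM alongside compound. After 24 hrs at 37 C, reporter luminescence is measured.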

Assay [4] has as its target Bile acid receptor (Homo sapiens) (UniProt Q96RI1). Put plainly: qHTS assay for small molecule antagonists of farnesoid X receptor signaling (AID 588526; calls by dose curve; note: % is set by controls: 0 for no effect and ±100 for the full control effect). The procedure, abridged:
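Beta-lactamase reporter antagonist mode: HEK293T FXR-UAS-bla cells, titrated compound, CDCA stimulation, 16 h 37 C, CCF4 dye 2 h RT. Data normalized to CDCA 50 uM and DMSO; Hill-fit IC50.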

For assay [5] the target is unchanged. Put plainly: qHTS assay for small molecule agonists of farnesoid X receptor signaling (AID 588527; calls by dose curve;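 note: 0% = vehicle basal and 100% = reference agonist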). The conditions noted are these: HEK293T FXR-UAS-bla, beta-lactamase ratio, 16 h; hits give high values. In short, it runs like this:
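Quantitative HTS used FXR-UAS-bla HEK293T cells with 16 h compound incubation at 37 C. EC50 values came from concentration-response curves normalized to chenodeoxycholic acid.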

Several values for one entry are separate records, joined by “and”; a condition that tells them apart may be missing. Equal entries are not always repeated. Inconclusive results are not listed. Activity calls are given as the source filed them. Unless noted, calls come from the whole dose curve; as a rule, active = well fitted curve in the direction sought with a large enough effect; inconclusive = small, poorly fitted or top-dose-only effect, or another doubt; inactive = no such curve, though single readings can be large; an effect the other way counts as inactive or inconclusive.

Bile acid receptor (Homo sapiens), sequence (Q96RI1 whole entry, looked up): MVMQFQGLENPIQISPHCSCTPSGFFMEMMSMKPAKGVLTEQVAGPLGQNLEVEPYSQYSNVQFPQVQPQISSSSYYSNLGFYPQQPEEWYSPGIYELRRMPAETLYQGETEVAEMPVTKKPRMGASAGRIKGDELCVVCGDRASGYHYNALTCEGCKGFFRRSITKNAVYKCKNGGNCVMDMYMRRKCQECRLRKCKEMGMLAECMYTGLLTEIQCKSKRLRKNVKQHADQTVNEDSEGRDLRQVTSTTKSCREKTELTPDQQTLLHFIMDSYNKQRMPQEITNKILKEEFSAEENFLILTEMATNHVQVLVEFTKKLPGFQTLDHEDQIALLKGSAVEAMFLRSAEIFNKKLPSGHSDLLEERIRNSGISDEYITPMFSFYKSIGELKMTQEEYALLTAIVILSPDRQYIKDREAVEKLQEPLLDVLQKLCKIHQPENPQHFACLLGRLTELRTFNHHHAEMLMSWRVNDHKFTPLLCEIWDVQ
Luciferin 4-monooxygenase (Photinus pyralis), sequence (P08659 whole entry, looked up): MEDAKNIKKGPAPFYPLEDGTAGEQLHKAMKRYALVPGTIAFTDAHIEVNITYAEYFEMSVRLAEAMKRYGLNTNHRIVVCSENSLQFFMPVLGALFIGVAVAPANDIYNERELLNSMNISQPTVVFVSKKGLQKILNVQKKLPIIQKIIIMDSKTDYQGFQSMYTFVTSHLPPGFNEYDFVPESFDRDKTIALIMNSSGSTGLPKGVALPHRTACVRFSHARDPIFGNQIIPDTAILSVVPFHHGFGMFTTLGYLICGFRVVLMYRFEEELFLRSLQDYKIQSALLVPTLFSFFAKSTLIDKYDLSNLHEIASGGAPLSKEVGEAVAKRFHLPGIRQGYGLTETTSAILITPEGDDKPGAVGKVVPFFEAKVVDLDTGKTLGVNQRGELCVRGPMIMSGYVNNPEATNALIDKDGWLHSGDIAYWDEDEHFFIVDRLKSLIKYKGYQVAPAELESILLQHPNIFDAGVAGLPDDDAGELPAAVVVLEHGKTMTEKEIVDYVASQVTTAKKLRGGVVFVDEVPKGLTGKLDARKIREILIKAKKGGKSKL

`O=C1C[C@@H]2OCC=C3CN4CC[C@]56c7ccccc7N1[C@@H]5[C@@H]2[C@H]3C[C@H]46` (tested in a mixture with another compound): in [1], the compound was classed as inactive.

Turning to `C=C[C@@H]1CN2CC[C@H]1C[C@H]2[C@H](O)c1ccnc2ccccc12`, the outcome in assay [2] and in [1] was inactive. Further, the Potency in the assay on 7G8 is 158 nM (active); with AS120 it was 891 nM (active); with ATS189, 794 nM (active); with CP185, 1.26 µM (active); with CP192, 953 nM (active); in the assay on CP194, 849 nM (active). The Potency with CP201 is 1.51 µM (active); in the assay on CP203, 675 nM (active); in the assay with CP247, 2.24 µM (active); with CP286, 794 nM (active); with CP291, 675 nM (active); in the assay with DFO2036 it was 355 nM (active). Further, the Potency with P94_40 is 398 nM (active); with TAB109, 178 nM (active); in the assay with TAB113, 501 nM (active).

Take `CCn1cnc2c(Nc3cccc(Cl)c3)nc(N[C@@H]3CCCC[C@H]3N)nc21`: the Potency in [3] was 2.51 µM (active).

As to `c1ccc2c(c1)Sc1ccccc1N2C[C@H]1CN2CCC1CC2`, the result in assay [2] was inactive.

On to `C=CCOCC1CO1` (stereo not given), for which the compound was called inactive in [4]. The activation in assay [5] is -2.32% (inactive).

Turning to `CC(=O)c1c(O)c(C)c(O)c(Cc2c(O)c3c(c(C(=O)/C=C\c4ccccc4)c2O)OC(C)(C)C=C3)c1O`, the Potency in assay [3] is 2.51 µM (active).

As for `NC1CCC(CC2CCC(N)CC2)CC1` (stereo not given), the compound was called inactive in [4]. Moreover, the activation in [5] was -0.153% (inactive) and 0.847% (inactive).

The record behind these values is PubChem BioAssay (NCATS).
